# In PubChem BioAssay AID463193 (University of Pittsburgh Molecular Library Screening Center, 2010):
# Among all 190,000 compounds or so, about 1,900 (1%) were called active.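 The calls were made as follows: active = percentage of spot-positive cells more than 3 SD above its plate mean, without a fluorescence outlier flag or 80% toxicity; inconclusive = no clear call, values can overlap the other calls; inactive = the rest.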 The entries come from a sample that favours actives as a whole.
# Experiment: autophagy modulators in MEF cells, primary screen, imaging, high-content, MEF GFP-LC3 (AID 463193);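 as to % cells with GFP-LC3 spots: spot-positive cell cutoff set from DMSO-treated cells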;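 as to toxicity: cell loss after 18 h compound exposure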
# Details: MEF GFP-LC3 puncta imaging, at 10 µM; % cells with GFP-LC3 spots: stronger effect = higher value; toxicity: measured here: cell loss, nuclei count
SMILES,% cells with GFP-LC3 spots,toxicity [%]
Cc1c(Cl)cccc1NC(=O)CSc1ccc(-c2cccnc2)nn1,0.277% (inactive),-2.28
CCN1CCN(C(c2cccnc2)c2cc(Cl)c3cccnc3c2O)CC1 (stereo not drawn),0.145% (inactive),15.1
Nc1ccc(Nc2ccccc2)cc1,3.14% (inactive),23.3
Cc1ccc(N=Cc2c(O)cc(C)oc2=O)c(C)c1,9.61% (inactive),4.32
Oc1ccc(-c2csc(Nc3cccnc3)n2)cc1,7.75% (inactive),-0.924
CCc1nnc(NC(=O)CCCSc2nc3ccccc3[nH]2)s1,1.66% (inactive),-3.54
CCNC(=S)N(CCc1c(C)[nH]c2ccc(C)cc12)Cc1ccco1,19.1% (active),0.117
CCc1cccc(NC(=O)CCC(=O)O)c1,4.04% (inactive),8.61
COC(=O)[C@@H]1CC[C@H](C)[C@@H](c2ccc(C)cc2)N1C(=O)c1ccc(/C=N/O[C@H](C)c2cn([C@@H]3COC[C@H]3O)nn2)cc1,9.78% (inactive),5.86
CCc1nn(-c2cc(Oc3cccc4ccccc34)nc(-c3ccccc3)n2)c(N)c1C#N,19.2% (active),-18
CSc1ccc(/C=N\NC(=O)CC(=O)NC(C)C)cc1,3.73% (inactive),6.35
O=C(Cc1c(F)cccc1Cl)Nc1ccc(-n2cnnn2)cc1,1.73% (inactive),5.48
CCOC12CC(C)(C)CC(C)(CC3=C1C(=O)CC(C)(C)C3)C2 (stereo not drawn),4.26% (inactive),3.51
O=C(c1cccc(C(=O)N2CCc3ccccc32)n1)N1CCc2ccccc21,7.33% (inactive),25.5
COc1ccc(OC)c(NC(=S)N2CCc3ccccc3C2)c1,1.08% (inactive),-17.2
CCOC(=O)CSc1nc2c(sc(=S)n2CCc2ccccc2)c(=O)n1Cc1ccco1,25.9% (inactive),36.2
COc1ccc(CN(C)Cc2nc3cc(OC)c(OC)cc3c(=O)[nH]2)c(OC)c1,25% (inactive),-8.88
Fc1cc(Br)ccc1NC(=S)Nc1cccnc1,4.97% (inactive),-1.9
O=C(c1ccc(F)cc1)n1cc(C(=S)N2CCOCC2)c2ccccc21,8.35% (inactive),-13.5
CCn1c(O)c(N=NC(=O)c2cccc(S(=O)(=O)N3CCCCC3)c2)c2ccccc21,17.3% (inactive),3.19
COc1ccc(C(=O)NC(=S)Nc2ccc(N3CCCC3)cc2)cc1OC,2.21% (inactive),8.63

SMILES,% cells with GFP-LC3 spots,toxicity [%]
O=C(CN(c1ccccc1)S(=O)(=O)c1ccc(Cl)cc1)Nc1ccccc1C(=O)N1CCCC1,9.32% (inactive),0.638
Cc1ccc(S(=O)(=O)C(C#N)c2nc3ccccc3nc2N2CCCC2)cc1C (stereo not drawn),8.97% (inactive),-8.37
CCOC(=O)/C(C#N)=C/c1ccc(N2CCN(Cc3ccccc3)CC2)cc1,10.3% (inactive),10.6
CCn1c(=N)c(C(=O)NCCCOC)cc2c(=O)n3cccc(C)c3nc21,6.38% (inactive),16.3
O=c1cc(-c2ccccc2)[nH]c2cc(F)ccc12,3.89% (inactive),-7.91
CC(=O)N/N=C(\C)c1ccc(Br)cc1Br,20.7% (inactive),2.43
Clc1ccc(CN2CCN(/N=C/c3cccnc3)CC2)cc1,0.128% (inactive),-10.7
OC(CNCC1CCCO1)Cn1c2ccc(Br)cc2c2cc(Br)ccc21 (stereo not drawn),7.36% (active),47
CCO[C@@H]1OC(C(N)=O)=C[C@H](c2ccc(Br)cc2)[C@H]1CCCO,18.2% (inactive),10.9
COc1ccc(CC(=O)NCc2nnc(SCC(=O)Nc3ncc(C)s3)n2C)cc1,3.99% (inactive),-3.03
COc1ccc(NC(=S)NCC2CCN(c3ccc(OC)cc3)C2)cc1 (stereo not drawn),6.08% (inactive),8.9
COC(=O)N/N=C/c1ccc(/C=N/NC(=O)OC)cc1,0.31% (inactive),-3.93
CC1CCN(C2=NC(=O)/C(=C/c3cn[nH]c3-c3ccccc3)S2)CC1,4.99% (inactive),5.05
Cc1ccc(OCC(=O)Nc2ccc(-c3nc4ncccc4o3)cc2)cc1,13.3% (inactive),-0.528
Cc1ccc(NC(=O)c2ccccn2)cc1S(=O)(=O)N1CCOCC1,7.19% (inactive),21.1
COc1ccc(CN2CN(C3CCCC3)CSC2=S)cc1,6.4% (inactive),-8.41
Cc1c(/C=N/N2C(=O)C3C4C=CC(C4)C3C2=O)c2ccccc2n1C (stereo not drawn),7.41% (inactive),-40.2
O=C(CCCN1C(=O)/C(=C/c2ccccc2)SC1=S)Nc1ccc(O)cc1,5.17% (inactive),20.5
CC(C)C(=O)Nc1c(O)c2ccccc2[nH]c1=O,0.457% (inactive),5.73
CCN(CC)S(=O)(=O)c1cc([N+](=O)[O-])ccc1N=Nc1c(O)n(C)c2ccccc12,39.2% (active),2.86
COc1ccc([C@H]2[C@H](C(C)=O)N3N=Cc4ccccc4C3C23C(=O)OC(C)(C)OC3=O)cc1 (stereo partly drawn),3.81% (inactive),-2.15

SMILES,% cells with GFP-LC3 spots,toxicity [%]
Cc1cccc2cc3c(N)c(C(=O)N4CCCc5ccccc54)sc3nc12,34.9% (active),33.8
CC1=CC(=C(C#N)c2nc3ccccc3s2)C=C(C)N1c1ccc(F)cc1F,27.8% (active),15.8
COc1ccc(N2CCN(C(c3cc4ccc(C)cc4[nH]c3=O)c3nnnn3C3CCCC3)CC2)cc1 (stereo not drawn),5.85% (inactive),-3.74
CN(C)c1ccc(-n2cccc2/C=C2/SC(=Nc3ccc(F)cc3)NC2=O)cc1,93.2% (active),-20.2
C=CCNc1nc(Nc2ccc(Cl)cc2)nc(OC)n1,0.706% (inactive),0.881
CCn1c(=O)cc(OCC(=O)NCCCN2CCN(c3cccc(Cl)c3)CC2)c2ccccc21,14.4% (active),23.1
O=C(O)CCn1c(SCc2cc(=O)n3ccccc3n2)nc2ccsc2c1=O,0.605% (inactive),8.22
COc1ccc(NC(=O)COC(=O)c2ccncc2)c(OC)c1,4.41% (inactive),21.4
Cc1ccccc1CN1C[C@@H]2C[C@@H](c3ccc4nsnc4c3)N3CCC[C@@]23C1=O,34.4% (active),24.5
Cc1ccc(NC(=O)OCCNC(=O)c2ccncc2)cc1,5.3% (inactive),0.481
Cc1ccc(C(=O)NCC2CCCO2)o1 (stereo not drawn),12.6% (inactive),-1.73
Cc1cccc(C(=O)N2CCc3c([nH]c4ccccc34)C2CC(C)C)n1 (stereo not drawn),11% (inactive),-2.26
CCOc1ccccc1NC(=O)c1cccnc1,1.43% (inactive),1.42
CN(c1ccccc1)c1ccc(/C=c2\s/c(=C(/C#N)C(=O)C(C)(C)C)n(Cc3ccco3)c2=O)cc1,71.3% (active),-2.03
O=C(CSc1nnc(-c2ccncc2)n1-c1ccc(Cl)cc1)Nc1ccc(C(=O)O)cc1,1.88% (inactive),-0.961
O=C(CSc1nc2ccccc2[nH]1)c1cccs1,0.463% (inactive),5.37
CC(Nc1nc(N2CCOCC2)nc2ccccc12)c1ccccc1 (stereo not drawn),0.846% (inactive),11.2
O=C(O)CC(Cc1ccccc1)C(=O)Nc1ccc([N+](=O)[O-])cc1 (stereo not drawn),1.42% (inactive),-2.46
CN(c1ccccc1)S(=O)(=O)c1ccc(Cl)c(C(=O)OCC(=O)N2CCOCC2)c1,0.158% (inactive),2.3
N#C/C(=C\c1ccccc1C(F)(F)F)C(=O)Nc1ccccc1F,17.6% (inactive),-10.6
O=C(CN1C(=O)C2C3CCC(C3)C2C1=O)Oc1ccc2ccccc2c1 (stereo not drawn),18.4% (active),-20.7

SMILES,% cells with GFP-LC3 spots,toxicity [%]
N#Cc1c(-c2ccc(F)cc2)cc(C2CC2)nc1SCC(=O)c1cccs1,86.4% (active),-1.55
Cc1ccc(/C=C/C(=O)Nc2ccc([N+](=O)[O-])c(NC(=O)/C=C/c3ccc(C)o3)c2)o1,55.6% (active),0.679
CC(=O)c1cc(NC(=O)c2ccccc2)c(=O)oc1/C=C/N(C)C,2.32% (inactive),8.72
CCN1/C(=C/c2ccc3ccc(C)cc3[n+]2CC)Sc2ccccc21,42.4% (active),14.3
O=C(Nc1ccc2oc(-c3ccc4ccccc4c3)nc2c1)c1cccs1,3.28% (active),-13.1
CCC(C)NC(=O)/C=C/c1ccc(S(=O)(=O)NCc2ccco2)cc1 (stereo not drawn),13.9% (inactive),-4.92
Cc1c(NC(=O)/C=C/C(=O)O)cccc1[N+](=O)[O-],8.95% (inactive),-17.9
Cc1cc(C)c2c(n1)nn1c(N3CCN(c4cccc(Cl)c4)CC3)cc(C)nc21,11.4% (active),3.85
CCOCCCNC(=O)C(NC(=O)c1ccccc1O)c1ccccc1 (stereo not drawn),5.35% (inactive),-34
CCc1nc2ccccc2c(C(=O)NCc2ccc(OC)cc2)c1C,2.64% (inactive),-18.8
CC(C)(C)NC(=O)NC(=O)CN1CCC(Cc2ccccc2)CC1,8.11% (active),52.4
COc1cc(OC)c(C(=O)Nc2ccccc2-c2ccccc2)cc1OC,7.38% (inactive),-2.46
Nc1nonc1-c1nc2ccccc2n1CCC(=O)O,6.83% (inactive),0.889
COc1cc(N=Cc2c(O)[nH]c3ccccc23)cc(OC)c1OC,1.9% (inactive),14.8
CCOC(=O)c1c(NC(=O)C(C)Sc2c[nH]c3ccccc23)sc2c1CCC2 (stereo not drawn),5.48% (inactive),2.6
CCC(=O)Nc1cc(C(F)(F)F)ccc1N1CCCC1,0.264% (inactive),-3.5
CCOC(=O)C1CCN(C(c2cc3cc(C)cc(C)c3[nH]c2=O)c2nnnn2C2CCCCC2)CC1 (stereo not drawn),19.2% (active),24.2
CN(C)c1ccc(-n2cccc2/C=N/n2cnnc2)cc1,4.65% (inactive),-2.02
Cc1cccc(-n2ncc3c(N4CCc5ccccc54)ncnc32)c1,1.09% (inactive),-9.01
Cc1cc(C)c2[nH]c(=O)c(C(c3nnnn3Cc3ccc4c(c3)OCO4)N3CCCC3)cc2c1 (stereo not drawn),21.2% (inactive),8.95
COc1cccc2sc(NNC(=O)c3nc4ccccc4s3)nc12,8.59% (inactive),0.117
